Sampled rows, rich in hits. Any-hit rate of the full collection: about 4.1%.
NALP1 yeast inh – NALP1 inflammasome inhibitors in reconstituted yeast, colorimetric, S. cerevisiae, triplicate retest | S. cerevisiae NALP1/ASC/caspase-1 growth, X-gal OD620, 72 h | inhibition, % at 10 µM | 280,000 tested, 0.61% active; in the data active = inhibition mostly above about 24%, no sharp cut-off; inactive = mostly below about 32%
tim10-1 inh – growth inhibitors of tim10-1 mutant yeast, primary screen, luminescence, uHTS | S. cerevisiae tim10-1 ts strain growth, BacTiter-Glo, 24 h | inhibition, % at 20 µM | 330,000 tested, 2.2% active | AID 463190, 2010;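 active = inhibition of at least 40%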;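 also: mutant grown at 25 °C; 0% = DMSO wells with yeast and 100% = wells holding no yeast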
PfHsp90 yeast 2 – growth inhibition of PfHsp90-expressing yeast, primary screen, antimalarial PfHsp90 inhibitor project, S. cerevisiae, BacTiter-Glo luminescence, single point, set 2; inhibition, % at 9.4 µM; BacTiter-Glo ATP, 48 h; yeast lacking PDR1 and PDR3 efflux regulators; 310,000 tested, 0.32% active;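 active = every replicate shows inhibition above about 80%, whatever the replicate mean, limit read from the data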;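 also: 0% = DMSO neutral controls and 100% = 20 µM radicicol positive controls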
NALP3 yeast inh – NALP3 inflammasome inhibitors in reconstituted yeast, primary screen, luminescence, uHTS; Yeast reconstituted NLRP3/ASC/caspase-1, beta-gal luminescence, 24 h; inhibition, % at 10 µM; 330,000 tested, 0.39% active;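 active = inhibition of 50% or more; inactive = inhibition below 50%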;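 also: plate controls were induced DMSO wells for no effect and uninduced yeast grown without galactose for full effect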
tim23-1 inh – growth inhibitors of tim23-1 mutant yeast, primary screen, luminescence, uHTS; S. cerevisiae tim23-1 growth, BacTiter-Glo luminescence, 24 h; inhibition, % at 20 µM; 330,000 tested, 1.3% active;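 active = growth inhibition of the mutant yeast at or above 50%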;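 also: temperature-sensitive mutant grown at 25 °C; plate controls were DMSO-treated mutant yeast for no effect and medium wells lacking yeast for full effect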
TIM10 inh – growth inhibitors of isogenic TIM10 control yeast, primary screen, counter-screen for tim10-1 yeast inhibitor project, luminescence, uHTS; AID 463195, 2010; inhibition, % at 10 µM; S. cerevisiae TIM10 strain growth, BacTiter-Glo luminescence, 24 h; 330,000 tested, 1.4% active;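 active = inhibition of 40% or more at the single tested concentration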;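 also: wild-type TIM10 isogenic control strain grown at permissive 25 °C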
tim10-1 conf – growth inhibitors of tim10-1 mutant yeast, confirmation, single concentration, luminescence, S. cerevisiae; shares compounds with tim10-1 inh; S. cerevisiae tim10-1 ts strain growth, BacTiter-Glo, 24 h; inhibition, % at 20 µM; 7,400 tested, 56% active;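 active = inhibition of yeast growth at or above a set limit in either of two repeat tests at 20 µM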;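 also: tim10-1 mutant grown at permissive 25 °C to find synthetic lethal compounds; 0% = DMSO yeast wells and 100% = medium wells without yeast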
Numbers without * were called inactive.

`Cc1[nH]nc2c1C(c1ccoc1)C(C#N)=C(N)O2` (centres undefined) gave tim10-1 inh 5, PfHsp90 yeast 2 28, NALP3 yeast inh -7, tim23-1 inh -3 and TIM10 inh 5.
`CC(=O)NC(c1cc(F)c2cccnc2c1O)C1CC1` (centres undefined) gave tim10-1 inh 25, NALP3 yeast inh 13, tim23-1 inh 29 and TIM10 inh 0.
Screening N#CCC1c2ccccc2CCN1C(=O)Nc1ccc(C(F)(F)F)cc1 (centres undefined) returned NALP1 yeast inh 39, tim10-1 inh 46*, PfHsp90 yeast 2 -9, NALP3 yeast inh -4, tim23-1 inh 37, TIM10 inh 34 and tim10-1 conf 41*.
For CCN(CC)S(=O)(=O)c1ccc2oc(C(=O)NCc3ccc(F)cc3)c(C)c2c1 the results were NALP1 yeast inh 6, tim10-1 inh 44*, PfHsp90 yeast 2 6, NALP3 yeast inh 5, tim23-1 inh 32, TIM10 inh 32 and tim10-1 conf 39*.
O=CNC1(c2ccccc2)CCCCC1 was read as PfHsp90 yeast 2 -9.
`Cc1ccccc1OCC(=O)NNC(=S)NC(=O)c1ccccc1[N+](=O)[O-]` gave NALP1 yeast inh 3, tim10-1 inh 42*, PfHsp90 yeast 2 0, NALP3 yeast inh 28, tim23-1 inh 34, TIM10 inh 15 and tim10-1 conf 25.
Screening Cn1c(O)c(N=Nc2ccccc2)c2ccccc21 returned NALP1 yeast inh 22, tim10-1 inh 29, PfHsp90 yeast 2 4, NALP3 yeast inh 36, tim23-1 inh 25 and TIM10 inh 20.
CCC(C(=O)OCC(=O)Nc1ccc(C(N)=O)cc1)c1ccccc1 (centres undefined) was read as NALP1 yeast inh 2, tim10-1 inh 14, PfHsp90 yeast 2 3, NALP3 yeast inh 18, tim23-1 inh 2 and TIM10 inh 13.
Screening O=C(NCC1CCCO1)c1cc2c([nH]c3ccccc32)c(-c2cccc(Cl)c2)n1 (centres undefined) returned NALP1 yeast inh 10, tim10-1 inh 27, PfHsp90 yeast 2 12, NALP3 yeast inh 5, tim23-1 inh 39 and TIM10 inh 18.
`COc1ccc(CCN2CC(C(=O)N(C)Cc3ccc(C)o3)CCC2=O)cc1` (centres undefined) gave NALP1 yeast inh 32, tim10-1 inh 2, PfHsp90 yeast 2 11, NALP3 yeast inh 21, tim23-1 inh 5 and TIM10 inh -6.
Screening Cc1nc2ccc([N+](=O)[O-])cc2[nH]1 returned NALP1 yeast inh 20, tim10-1 inh 1, PfHsp90 yeast 2 19, NALP3 yeast inh -2, tim23-1 inh 12 and TIM10 inh -8.
Screening CC(=O)c1ccc(N2CCN(C(=O)c3cc4c(s3)CCCC4)CC2)cc1 returned NALP1 yeast inh 17, tim10-1 inh 47*, PfHsp90 yeast 2 -10, NALP3 yeast inh 28, tim23-1 inh 34, TIM10 inh 13 and tim10-1 conf 30.
`COc1ccc([C@H]2/C=C\CN(C(=O)[C@H](Cc3ccccc3)NC(=O)OCC3c4ccccc4-c4ccccc43)CC(=O)N2Cc2ccc(F)cc2)cc1` gave tim10-1 inh 95*, NALP3 yeast inh -1, tim23-1 inh 14, TIM10 inh 4 and tim10-1 conf 19.
CN(C)CCCN(C(=O)c1ccc([N+](=O)[O-])o1)c1nc2cc3c(cc2s1)OCO3 was read as NALP1 yeast inh 14, tim10-1 inh 32, PfHsp90 yeast 2 -6, NALP3 yeast inh 10, tim23-1 inh 28 and TIM10 inh 31.
For CCOc1ccc(NC(=S)N2CCCC2)cc1 the results were NALP1 yeast inh 9, tim10-1 inh -4, PfHsp90 yeast 2 -1, NALP3 yeast inh 14, tim23-1 inh -3 and TIM10 inh 1.

Bioassay records: PubChem, several laboratories
